Laboratory results published in PubChem BioAssay (NCATS).
Records with an inconclusive call do not appear. Active and inactive are the calls of the source. Unless noted, calls follow the shape of the dose curve; as a rule, active = well fitted curve in the direction sought with a large enough effect; inconclusive = small, poorly fitted or top-dose-only effect, or another doubt; inactive = no such curve, though single readings can be large; an effect the other way counts as inactive or inconclusive.

Columns and labels:
[1] = MultiTox-Fluor Cytotoxicity Assay - LYMP1-003 - Dead Cells (AID 961); details: LYMP1-003 lymphoblastoid cells, dead-cell protease fluorescence; series mostly up to 92.2 µM;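 also: 0% = DMSO and 100% = tetraoctylammonium bromide; nearly all actives have a fitted effect of over 70% in size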
How it was run: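 LYMP1-003 human lymphoblastoid cells (2500/well) exposed to compound 16 h at 37 C in complete medium; dead-cell protease read with bis-AAF-R110 fluorescence (Ex/Em 485/520) after 60 min at room temperature. Normalized to DMSO and 15 uM tetraoctylammonium bromide; AC50 from Hill fit.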

[2] = MultiTox-Fluor Cytotoxicity Assay - LYMP1-003 - Live Cells (AID 962); details: LYMP1-003 lymphoblastoid cells, MultiTox-Fluor live-cell protease fluorescence; series mostly up to 92.2 µM;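 also: 0% = DMSO only and full loss = 92 µM tetraoctylammonium bromide; cytotoxic hits lower the live-cell protease signal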
How it was run: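 Human lymphoblastoid line LYMP1-003 in complete culture medium, treated 16 hr with titrated compounds. Viable cells quantified via cell-permeant GF-AFC substrate fluorescence; AC50 derived by Hill fitting.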

[3] = Cell Viability - LYMP1-003 - Assay at 24 hr (AID 963); details: LYMP1-003 lymphoblastoid cell viability; series mostly up to 92.2 µM;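 also: plate controls were DMSO only for no effect and tetraoctylammonium bromide positive control for full effect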
How it was run: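 The lymphoblastoid line was treated with titrated compounds for 24 hours, and viable cell number estimated from luciferase-based ATP luminescence.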

[4] = Cell Viability - LYMP2-003 (AID 965); details: LYMP2-003 lymphoblastoid cell viability; series mostly up to 92.2 µM;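 also: cells exposed to compounds for 24 h before reading; 0% = DMSO only and full effect = 92 µM tetraoctylammonium bromide; nearly all actives have a fitted effect of over 50% in size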
How it was run: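 Acute cytotoxicity is scored as a concentration-dependent drop in intracellular ATP, measured by luciferase luminescence in human lymphoblastoid cells treated for 24 hours at 37 C. AC50 values derive from Hill-equation modelling.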

[5] = Cell Viability - LYMP2-004 (AID 966); details: LYMP2-004 lymphoblastoid cell viability, qHTS; series mostly up to 92.2 µM;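 also: plate controls were DMSO only for no effect and tetraoctylammonium bromide control for full effect; nearly all actives have a fitted effect of over 65% in size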
How it was run: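 Viable-cell number estimated from ATP luminescence (CellTiter-Glo) in 2500 human lymphoblastoid cells/well after 24 hr at 37 C with compound. AC50 fitted to the standard Hill equation.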

[6] = Cell Viability - LYMP2-019 (AID 973); details: LYMP2-019 lymphoblastoid cell line viability; series mostly up to 92.2 µM;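 also: 0% = DMSO alone and full effect = 92 µM tetraoctylammonium bromide; nearly all actives have a fitted effect of over 55% in size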
How it was run: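 AC50 values come from Hill-equation modelling of qHTS concentration-response curves, where viability is measured as luciferase-based ATP luminescence in the lymphoblastoid line after 24 hr compound exposure in complete culture medium.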

[7] = Cell Viability - LYMP2-021 (AID 974); details: LYMP2-021 lymphoblastoid cells viability; series mostly up to 92.2 µM;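 also: compound exposure lasts 24 hours at 37 °C; % is scaled to controls: 0 for no effect and ±100 for the full control effect; nearly all actives have a fitted effect of over 55% in size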
How it was run: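 In qHTS format, compounds are tested against 2500 lymphoblastoid cells per well for 24 h; viable cell number is inferred from ATP-driven luciferase light, and Hill-equation fitting yields AC50 values.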

[8] = Cell Viability - LYMP2-023 (AID 975); details: LYMP2-023 lymphoblastoid cell viability; series mostly up to 92.2 µM;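 also: cellular ATP measured by luciferase luminescence as viability proxy; plate controls were DMSO only for no effect and 92 µM tetraoctylammonium bromide control for full effect; nearly all actives have a fitted effect of over 55% in size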
How it was run: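 In this qHTS, ATP-based luciferase luminescence (CellTiter-Glo) is quantified in human lymphoblastoid cells after 24 hr compound treatment at 37 C; tetraoctylammonium bromide serves as positive control. Concentration-response curves are Hill-fitted to give AC50.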

[9] = Cell Viability - LYMP2-025 (AID 976); details: LYMP2-025 lymphoblastoid cell viability; series mostly up to 92.2 µM;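 also: plate controls were DMSO only for no effect and tetraoctylammonium bromide control for full effect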
How it was run: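 Luminescent ATP readout after 24 hr treatment of a human lymphoblastoid line (LYMP2-025, 2500 cells/well, 37 C). Reagent developed 30 min at room temperature; AC50 fitted with the Hill equation.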

[10] = Cell Viability - LYMP2-002 (AID 977); details: LYMP2-002 lymphoblastoid cell viability, qHTS; series mostly up to 92.2 µM;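 also: compound exposure lasted 24 h at 37 °C; plate controls were DMSO only for no effect and 92 µM tetraoctylammonium bromide for full effect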
How it was run: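 Human lymphoblastoid cells (2500/well) in complete medium were preincubated 5 hr at 37 C, then exposed to compounds for 24 hr at 37 C. Intracellular ATP was read by CellTiter-Glo luminescence; AC50 came from Hill-equation concentration-response fits.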

[11] = Cell Viability - LYMP2-007 (AID 979); details: LYMP2-007 lymphoblastoid cell viability; series mostly up to 92.2 µM;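 also: cells exposed to compound for 24 h before reading; 0% = DMSO only and the negative end = 92 µM tetraoctylammonium bromide; nearly all actives have a fitted effect of over 60% in size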
How it was run: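 Measured via luciferase-based ATP quantitation: lymphoblastoid cells, 24 hr compound exposure at 37 C, AC50 from Hill fits.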

[12] = Cell Viability - LYMP2-008 (AID 980); details: LYMP2-008 lymphoblastoid cell viability, qHTS; series mostly up to 92.2 µM; also: % is scaled to controls: 0 for no effect and ±100 for the full control effect; nearly all actives have a fitted effect of over 60% in size
How it was run: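 Measured: ATP-dependent luminescence, proportional to viable cell number, in human lymphoblastoid cells treated 24 hr with compound in complete culture medium. Values are AC50s from Hill-equation modelling of qHTS titrations.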

[13] = Cell Viability - LYMP2-014 (AID 983); details: LYMP2-014 lymphoblastoid cells, viability qHTS; series mostly up to 92.2 µM;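 also: plate controls were DMSO only for no effect and 92 µM tetraoctylammonium bromide for full effect; nearly all actives have a fitted effect of over 50% in size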
How it was run: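 Quantitative HTS in lymphoblastoid cells: 24 hr compound exposure, then CellTiter-Glo ATP luminescence. Positive control was tetraoctylammonium bromide, 6.4pM to 92 uM.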

[14] = Cell Viability - LYMP1-002 - Assay at 24 hr (AID 993); details: LYMP1-002 lymphoblastoid cells viability; series mostly up to 92.2 µM; also: % is scaled to controls: 0 for no effect and ±100 for the full control effect
How it was run: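 Viability was judged from intracellular ATP using a luciferase read-out, following a 24-hour compound incubation at 37 C of lymphoblastoid cells seeded at 2500 per well. Concentration-response data were fitted to the Hill equation for AC50.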

[15] = molecular target: ATP-dependent 6-phosphofructokinase (Trypanosoma brucei brucei) (UniProt O15648); experiment: qHTS Assay to Find Inhibitors of T. brucei phosphofructokinase: hit validation (AID 492961);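 also: luminescence reports ADP formed as PFK phosphorylates fructose-6-phosphate with ATP; % is scaled to controls: 0 for no effect and ±100 for the full control effect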; details: T. brucei PFK, ADP-Glo luminescence; series mostly up to 51.4 µM
How it was run: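 In this biochemical qHTS validation, titrated compounds were tested against 1.25 nM PFK with 0.1 mM ATP and 0.5 mM F6P. Percent activity came from controls lacking or containing enzyme.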

[16] = molecular target: Estrogen receptor (Homo sapiens) (UniProt P03372); experiment: qHTS assay for small molecule antagonists of estrogen receptor alpha signaling (AID 588513; active = well fitted curve in the direction sought with a large enough effect in the signal ratio, with a control signal flat, not every such curve was filed as active; the % refers to the signal ratio; also: % is scaled to controls: 0 for no effect and ±100 for the full control effect); details: ER-alpha-UAS-bla HEK293, beta-lactamase ratio, antagonist mode; series mostly up to 76.9 µM
How it was run: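 Cells were plated at 5000/well and incubated 4 h at 37 C. Compounds were added as 1:2 dilution series, duplicates. 17-beta-estradiol (0.5nM final) was added for 18 h before CCF4 detection.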

[17] = molecular target: Estrogen receptor (Homo sapiens) (UniProt P03372); experiment: qHTS assay for small molecule agonists of estrogen receptor alpha signaling (AID 588514; calls by dose curve;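 also: 0% = vehicle only and 100% = reference agonist; nearly all actives have a fitted effect of over 70% in size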); details: ER-alpha-UAS-bla HEK293, beta-lactamase ratio, 18 h, percent of full estradiol response, vehicle zero; series mostly up to 76.8 µM
How it was run: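 Fluorescence from CCF4 cleavage reports ER-alpha-driven beta-lactamase expression in HEK 293 cells treated 18 hrs at 37 C. Data normalized to 17-beta-estradiol (20 nM) and DMSO, fitted to Hill equation.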

[18] = molecular target: Bile acid receptor (Homo sapiens) (UniProt Q96RI1); experiment: qHTS assay for small molecule antagonists of farnesoid X receptor signaling (AID 588526; calls by dose curve; also: % is scaled to controls: 0 for no effect and ±100 for the full control effect); details: HEK293T FXR-UAS-bla, beta-lactamase ratio, antagonist mode; series mostly up to 76.7 µM
How it was run: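 Beta-lactamase reporter antagonist mode: HEK293T FXR-UAS-bla cells, titrated compound, CDCA stimulation, 16 h 37 C, CCF4 dye 2 h RT. Data normalized to CDCA 50 uM and DMSO; Hill-fit IC50.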

[19] = molecular target: Glucocorticoid receptor (Homo sapiens) (UniProt P04150); experiment: qHTS assay for small molecule agonists of glucocorticoid receptor signaling (AID 588532; active = well fitted curve in the direction sought with a large enough effect in the signal ratio, with a control signal flat; the % refers to the signal ratio;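 also: 100% = dexamethasone at 0.1 µM and 0% = DMSO only wells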); details: HeLa MMTV-bla, beta-lactamase ratio, agonist, 18 h; stronger effect = higher value; percent of dexamethasone control, DMSO zero
How it was run: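 Quantitative HTS using CellSensor MMTV-bla HeLa cells in charcoal/dextran-treated serum; compounds tested up to 92 uM. After 18 h at 37 C, CCF4 dye reported reporter induction.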

[20] = molecular target: Glucocorticoid receptor (Homo sapiens) (UniProt P04150); experiment: qHTS assay for small molecule antagonists of glucocorticoid receptor signaling (AID 588533; active = well fitted inhibition curve with a large enough effect in the signal ratio, with a control signal flat, not every such curve was filed as active; the % refers to the signal ratio); details: HeLa MMTV-bla, GRE beta-lactamase ratio, antagonist mode, 18 h; series mostly up to 76.8 µM
How it was run: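 Antagonist-mode qHTS: compound titrations added to GRE-bla HeLa cells, then dexamethasone 2 nM final; 18 h, 37 C. CCF4 FRET fluorescence normalized to dexamethasone and DMSO; IC50 from Hill fit.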

[21] = molecular target: Vitamin D3 receptor (Homo sapiens) (UniProt P11473); experiment: qHTS assay for small molecule antagonists of vitamin D receptor signaling (AID 588541; calls by dose curve); details: HEK293T VDR-UAS-bla, beta-lactamase ratio, antagonist mode; series mostly up to 76.7 µM
How it was run: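 Antagonist-mode beta-lactamase reporter assay: HEK293T VDR-UAS-bla cells were exposed to titrated compound alongside 1-alpha,25-dihydroxyvitamin D3 at 3 nM final for 16 h. Values were normalized to the 50 nM agonist control and DMSO basal, with IC50 and efficacy from Hill equation fits.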

[22] = molecular target: Vitamin D3 receptor (Homo sapiens) (UniProt P11473); experiment: qHTS assay for small molecule agonists of vitamin D receptor signaling (AID 588543; calls by dose curve;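 also: 0% = DMSO basal and 100% = reference agonist control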); details: HEK293T VDR-UAS-bla, beta-lactamase ratio, 16 h; series mostly up to 76.8 µM
How it was run: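 qHTS in agonist mode: compound titrations stimulate a VDR-driven β-lactamase reporter in HEK293T cells over 16 h at 37 °C. Response normalized to 50 nM 1α,25-dihydroxyvitamin D3 = 100%, DMSO = 0%; Hill fitting gives EC50 and maximal response.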

[23] = molecular target: Thyroid hormone receptor beta (Homo sapiens) (UniProt P10828); experiment: qHTS assay for small molecule agonists of thyroid hormone receptor beta signaling (AID 588545; calls by dose curve;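 also: 0% = DMSO only and 100% = 10 nM T3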); details: TR-UAS-bla GripTite HEK 293, beta-lactamase ratio, agonist mode, 18 h, percent of T3 response, DMSO as zero; series mostly up to 76.7 µM
How it was run: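 Beta-lactamase reporter activity under TR response element control is measured in HEK 293 cells after 18 hrs compound exposure. Signal is ratiometric CCF4 fluorescence, 460/530 nm.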

Glucocorticoid receptor (Homo sapiens), sequence (P04150 whole entry, looked up): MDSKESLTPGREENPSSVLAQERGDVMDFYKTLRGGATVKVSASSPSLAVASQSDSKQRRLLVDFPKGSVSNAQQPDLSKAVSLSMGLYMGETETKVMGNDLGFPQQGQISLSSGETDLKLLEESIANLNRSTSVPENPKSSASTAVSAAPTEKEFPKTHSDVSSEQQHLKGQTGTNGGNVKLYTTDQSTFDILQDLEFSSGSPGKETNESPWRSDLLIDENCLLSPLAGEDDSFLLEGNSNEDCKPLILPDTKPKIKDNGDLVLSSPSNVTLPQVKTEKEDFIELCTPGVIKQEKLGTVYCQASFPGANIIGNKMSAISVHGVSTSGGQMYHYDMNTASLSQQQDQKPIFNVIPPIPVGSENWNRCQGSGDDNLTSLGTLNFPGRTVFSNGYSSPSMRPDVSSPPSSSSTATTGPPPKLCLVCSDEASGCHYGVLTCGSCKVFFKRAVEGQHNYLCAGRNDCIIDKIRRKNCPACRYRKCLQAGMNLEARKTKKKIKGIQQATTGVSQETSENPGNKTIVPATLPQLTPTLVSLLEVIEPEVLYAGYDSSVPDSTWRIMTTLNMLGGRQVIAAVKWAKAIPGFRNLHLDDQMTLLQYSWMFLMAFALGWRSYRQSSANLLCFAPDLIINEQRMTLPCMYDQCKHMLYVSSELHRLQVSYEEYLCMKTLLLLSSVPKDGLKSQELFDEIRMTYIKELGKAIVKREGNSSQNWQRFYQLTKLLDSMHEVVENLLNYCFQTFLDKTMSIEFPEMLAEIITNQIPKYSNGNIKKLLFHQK
Estrogen receptor (Homo sapiens), sequence (P03372 whole entry, looked up): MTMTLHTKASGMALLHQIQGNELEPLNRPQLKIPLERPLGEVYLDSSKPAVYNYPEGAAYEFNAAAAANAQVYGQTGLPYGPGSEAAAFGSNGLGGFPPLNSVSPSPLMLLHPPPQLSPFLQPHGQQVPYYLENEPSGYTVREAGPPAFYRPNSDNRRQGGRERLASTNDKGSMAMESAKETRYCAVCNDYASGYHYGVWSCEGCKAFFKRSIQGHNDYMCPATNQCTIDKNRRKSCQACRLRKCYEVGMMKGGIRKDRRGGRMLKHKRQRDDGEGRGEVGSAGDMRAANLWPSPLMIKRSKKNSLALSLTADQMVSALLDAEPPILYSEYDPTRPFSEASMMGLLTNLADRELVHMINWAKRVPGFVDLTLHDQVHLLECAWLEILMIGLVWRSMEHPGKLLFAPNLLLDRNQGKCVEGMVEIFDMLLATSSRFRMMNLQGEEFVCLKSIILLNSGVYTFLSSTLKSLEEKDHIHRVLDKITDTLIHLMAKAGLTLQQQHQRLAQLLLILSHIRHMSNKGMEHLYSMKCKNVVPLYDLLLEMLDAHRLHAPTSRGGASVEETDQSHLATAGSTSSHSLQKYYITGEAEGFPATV
Vitamin D3 receptor (Homo sapiens), sequence (P11473 whole entry, looked up): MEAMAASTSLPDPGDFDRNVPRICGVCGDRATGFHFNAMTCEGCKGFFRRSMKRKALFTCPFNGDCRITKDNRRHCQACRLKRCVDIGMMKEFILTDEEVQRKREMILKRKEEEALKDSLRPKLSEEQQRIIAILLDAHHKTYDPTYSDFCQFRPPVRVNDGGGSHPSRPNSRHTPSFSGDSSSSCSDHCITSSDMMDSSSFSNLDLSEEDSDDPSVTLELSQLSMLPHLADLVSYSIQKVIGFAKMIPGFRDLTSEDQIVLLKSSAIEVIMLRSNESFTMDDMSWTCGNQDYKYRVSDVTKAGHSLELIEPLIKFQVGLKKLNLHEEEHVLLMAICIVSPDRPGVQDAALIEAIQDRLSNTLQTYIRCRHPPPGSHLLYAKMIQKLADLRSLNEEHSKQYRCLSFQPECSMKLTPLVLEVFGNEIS
Bile acid receptor (Homo sapiens), sequence (Q96RI1 whole entry, looked up): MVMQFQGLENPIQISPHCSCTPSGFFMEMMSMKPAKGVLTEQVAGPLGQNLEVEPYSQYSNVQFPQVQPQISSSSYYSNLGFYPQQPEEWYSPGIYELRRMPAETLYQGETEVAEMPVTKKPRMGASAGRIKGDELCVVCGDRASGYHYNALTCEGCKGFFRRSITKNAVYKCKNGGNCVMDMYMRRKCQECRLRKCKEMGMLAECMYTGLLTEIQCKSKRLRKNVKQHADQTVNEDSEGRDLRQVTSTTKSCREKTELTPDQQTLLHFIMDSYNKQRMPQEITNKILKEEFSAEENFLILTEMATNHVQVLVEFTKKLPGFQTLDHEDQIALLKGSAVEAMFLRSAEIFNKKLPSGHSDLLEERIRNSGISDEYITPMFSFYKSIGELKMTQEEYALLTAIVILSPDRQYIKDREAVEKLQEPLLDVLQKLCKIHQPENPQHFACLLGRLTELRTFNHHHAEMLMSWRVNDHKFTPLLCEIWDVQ
Thyroid hormone receptor beta (Homo sapiens), sequence (P10828 whole entry, looked up): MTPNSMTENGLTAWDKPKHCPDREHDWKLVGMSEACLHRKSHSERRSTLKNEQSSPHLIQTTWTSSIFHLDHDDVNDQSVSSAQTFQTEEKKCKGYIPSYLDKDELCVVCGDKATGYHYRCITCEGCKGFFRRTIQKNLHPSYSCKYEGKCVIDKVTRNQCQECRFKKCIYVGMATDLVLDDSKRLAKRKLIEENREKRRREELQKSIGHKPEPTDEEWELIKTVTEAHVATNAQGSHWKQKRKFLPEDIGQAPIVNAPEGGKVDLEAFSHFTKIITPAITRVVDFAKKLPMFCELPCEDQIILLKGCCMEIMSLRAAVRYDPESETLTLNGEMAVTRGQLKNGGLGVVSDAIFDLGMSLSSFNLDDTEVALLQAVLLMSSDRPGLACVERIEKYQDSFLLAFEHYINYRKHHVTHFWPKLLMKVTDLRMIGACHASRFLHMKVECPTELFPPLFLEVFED
ATP-dependent 6-phosphofructokinase (Trypanosoma brucei brucei), sequence (O15648 whole entry, looked up): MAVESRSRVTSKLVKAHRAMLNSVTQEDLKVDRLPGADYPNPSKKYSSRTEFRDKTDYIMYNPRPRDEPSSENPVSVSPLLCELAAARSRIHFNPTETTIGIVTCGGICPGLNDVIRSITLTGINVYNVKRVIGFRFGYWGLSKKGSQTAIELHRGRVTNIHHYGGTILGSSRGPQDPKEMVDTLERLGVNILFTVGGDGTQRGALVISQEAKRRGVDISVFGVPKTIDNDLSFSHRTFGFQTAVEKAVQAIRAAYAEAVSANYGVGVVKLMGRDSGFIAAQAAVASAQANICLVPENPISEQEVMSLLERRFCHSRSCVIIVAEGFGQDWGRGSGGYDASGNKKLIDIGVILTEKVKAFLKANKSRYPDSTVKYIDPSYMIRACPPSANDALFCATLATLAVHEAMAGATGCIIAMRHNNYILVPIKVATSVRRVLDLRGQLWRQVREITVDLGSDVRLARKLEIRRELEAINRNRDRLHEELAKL

CO[C@H]1/C=C/O[C@@]2(C)Oc3c(C)c(O)c4c(O)c(c5c(c4c3C2=O)NC2(CCN(CC(C)C)CC2)N=5)=NC(=O)/C(C)=C\C=C\[C@H](C)[C@H](O)[C@@H](C)[C@@H](O)[C@@H](C)[C@H](OC(C)=O)[C@@H]1C
inactive: Potency [1] | Potency [2] | Potency [3] | Potency [4] | Potency [5] | Potency [6] | Potency [7] | Potency [8] | Potency [9] | Potency [10] | Potency [11] | Potency [12] | Potency [13] | Potency [14] | Potency [15] | Potency [16] | outcome [17] | Potency [18] | activation [19] -2.4% | Potency [20] | Potency [21] | outcome [22] | outcome [23]
